± gives the standard deviation of the averaged measurements.

DNA primase, sequence (P0ABS7 whole entry): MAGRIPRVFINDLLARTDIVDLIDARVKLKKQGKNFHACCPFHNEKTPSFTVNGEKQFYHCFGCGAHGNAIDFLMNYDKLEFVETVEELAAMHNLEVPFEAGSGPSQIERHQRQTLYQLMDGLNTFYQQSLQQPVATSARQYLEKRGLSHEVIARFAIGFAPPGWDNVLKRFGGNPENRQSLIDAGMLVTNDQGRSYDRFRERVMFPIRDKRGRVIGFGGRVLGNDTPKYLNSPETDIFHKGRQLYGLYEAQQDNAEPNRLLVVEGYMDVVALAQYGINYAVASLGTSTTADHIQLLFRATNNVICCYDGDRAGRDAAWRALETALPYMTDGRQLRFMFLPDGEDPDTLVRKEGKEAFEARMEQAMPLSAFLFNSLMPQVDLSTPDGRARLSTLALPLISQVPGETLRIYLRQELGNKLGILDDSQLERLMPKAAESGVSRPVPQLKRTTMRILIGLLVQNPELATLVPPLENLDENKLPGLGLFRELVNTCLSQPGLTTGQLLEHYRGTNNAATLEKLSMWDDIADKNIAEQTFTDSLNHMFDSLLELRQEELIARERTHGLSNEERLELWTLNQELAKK

For this experiment, the target named is DNA primase (UniProt P0ABS7). Description: relative enzymatic activity vs untreated control (fraction); higher = less inhibition. Conditions: 100 µM; incubation time: 2 h at 37 C. The protocol:
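In vitro enzymatic inhibition assays (ProFoldin kits) for 12 purified essential E. coli enzymes or complexes, each treated with 218 active antibacterial compounds at 100 µM for 2 h at 37°C. Read-outs were fluorescence or absorbance (phosphate detection, dye binding), converted to activity via standard curves and expressed relative to untreated DMSO controls.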
The compound `Cc1c(N)nc([C@H](CC(N)=O)NC[C@@H](N)C(N)=O)nc1C(=O)N[C@H](C(=O)N[C@@H](C)[C@H](O)[C@@H](C)C(=O)N[C@@H](C(=O)NCCc1nc(-c2nc(C(=O)NCCC[S+](C)C)cs2)cs1)[C@@H](C)O)[C@@H](O[C@H]1O[C@H](CO)[C@H](O)[C@@H](O)[C@H]1O[C@H]1O[C@H](CO)[C@@H](O)[C@H](OC(N)=O)[C@@H]1O)c1cnc[nH]1` came in with a relative enzymatic activity of 0.801 ± 0.0016. In the case of `CN(C)[C@@H]1C(=O)[C@@H](C(N)=O)C(=O)[C@@]2(O)C(=O)[C@H]3C(=O)c4c(O)ccc(Cl)c4[C@@](C)(O)[C@H]3C[C@@H]12` it was 0.778 ± 0.016; in that of `O=S(=O)(O)O.Oc1cccc2cccnc12`, 0.441 ± 0.18. As to `CC(=O)Oc1ccc(Cl)c2cccnc12`, the relative enzymatic activity came out at 0.8364 ± 0.0049. The compound `CN(C)[C@@H]1C(=O)C(C(N)=O)=C(O)[C@@]2(O)C(O)=C3C(=O)c4c(O)cccc4[C@](C)(O)[C@H]3C[C@@H]12` had a relative enzymatic activity of 0.753 ± 0.025. To `Cc1c(N)nc([C@H](CC(N)=O)NC[C@@H](N)C(N)=O)nc1C(=O)N[C@H](C(=O)N[C@@H](C)[C@H](O)[C@@H](C)C(=O)N[C@@H](C(=O)NCCc1nc(-c2nc(C(=O)NCCC[S+](C)C)cs2)cs1)[C@@H](C)O)[C@@H](O[C@H]1O[C@H](CO)[C@H](O)[C@@H](O)[C@H]1O[C@H]1O[C@H](CO)[C@@H](O)[C@H](OC(N)=O)[C@@H]1O)c1c[nH]cn1` belongs 0.878 ± 0.06. In the case of `Oc1cc(Cl)ccc1Oc1ccc(Cl)cc1Cl` it was 0.839 ± 0.013.

Consider `O=[N+]([O-])C(Br)(CO)CO`, for which the relative enzymatic activity was 0.596 ± 0.031. `CCCCCCCCCCCCCCCC[n+]1ccccc1` gave a relative enzymatic activity of 0.341 ± 0.023.

`Cn1ncnc2c(=O)n(C)c(=O)nc1-2` returned a relative enzymatic activity of 0.758 ± 0.047.

In turn, `COP(=S)(OC)Oc1cc(Cl)c(Cl)cc1Cl` had a relative enzymatic activity of 0.737 ± 0.2.

Compound `CC(=O)[O][Hg][c]1ccccc1` showed a relative enzymatic activity of 0.749 ± 0.28. To `O=[N+]([O-])c1ccc(N(CCO)CCO)c2c1no[n+]2[O-]` belongs 0.559 ± 0.099. To `CCCCCCCCCCCCCCCC[N+](C)(C)C.[Br-]` belongs 0.371 ± 0.042; to `O=C1C=C2C(=CCOC2O)O1` (centres undefined), 0.632 ± 0.14.

In turn, `CN[C@H]1C[C@@H](N)[C@H](O)[C@@H](O[C@@H]2O[C@H](CO)[C@H](O)[C@@H]3O[C@@]4(O[C@H]23)O[C@H]([C@@H](N)CO)[C@H](O)[C@H](O)[C@H]4O)[C@@H]1O` yielded a relative enzymatic activity of 0.883 ± 0.02. With `CN1C(=O)[C@]23CC4=CC=C[C@H](O)[C@H]4N2C(=O)[C@@]1(CO)SS3`, the relative enzymatic activity amounted to 0.859 ± 0.019. To `Cc1nc2c(=O)n(C)c(=O)nc-2n(C)n1` belongs 0.8 ± 0.023; to `[O-][n+]1ccccc1[S][Zn][S]c1cccc[n+]1[O-]`, 0.788 ± 0.27; to `CCCCCCCCCCCCCCCC[n+]1ccccc1.[Cl-]`, 0.3763 ± 0.00042. To `CNC1C(O)C(OC2C(N)CC(N)C(OC3OC(C(C)O)C(O)C(O)C3N)C2O)OCC1(C)O` (centres undefined) belongs 0.749 ± 0.25; to `CCn1cc(C(=O)[O-])c(=O)c2cc3c(cc21)OCO3.[K+]`, 0.826 ± 0.033; to `CN(C)[C@@H]1C(=O)[C@H](C(N)=O)C(=O)[C@@]2(O)C(=O)[C@@H]3C(=O)c4c(O)cccc4[C@@](C)(O)[C@H]3C[C@@H]12`, 0.801 ± 0.02. To `C[CH2][Hg][S]c1ccccc1C(=O)[O-].[Na+]` belongs 0.649 ± 0.14.

Values taken from the supplement of paper PMC9446081.
